JMJD2A Tudor inh – qHTS Assay for Inhibitors of JMJD2A-Tudor Domain | AlphaScreen JMJD2A-Tudor / H3K4me3 peptide binding | AID 504339, 2011 | Lysine-specific demethylase 4A (Homo sapiens), O75164 | hit rate 4.4% among 390,000 | Potency, µM (series often up to 114 µM), without a hit: at the highest dose activity change, negative = inhibition, usual class: inhibitors; further: potency means the concentration at half of the fitted maximal effect; on the % scale 0 is the no-effect control and ±100 the full control effect; nearly all actives have a fitted effect of over 50% in size
HP1b chromo inh – HTS for Inhibitors of HP1-beta Chromodomain Interactions with Methylated Histone Tails. AID 540317, 2011. AlphaScreen HP1-beta / biotin-H3K9me3 peptide binding. hit rate 0.56% among 390,000. Potency, µM (highest dose often 114 µM), without a hit: at the highest dose activity change, negative = inhibition, hits mostly inhibitors. Chromobox protein homolog 1 (Homo sapiens), P83916; further: potency means the concentration at half of the fitted maximal effect; nearly all actives have a fitted effect of over 70% in size
Target sequence (P83916 whole entry, looked up): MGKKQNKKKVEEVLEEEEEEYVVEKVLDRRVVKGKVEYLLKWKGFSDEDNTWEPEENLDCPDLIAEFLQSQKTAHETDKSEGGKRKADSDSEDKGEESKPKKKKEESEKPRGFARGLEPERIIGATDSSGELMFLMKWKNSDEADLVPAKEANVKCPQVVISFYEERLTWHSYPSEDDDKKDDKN
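Compound inhibition of the preformed complex between 50 nM HP1-beta and 50 nM biotinylated H3K9me3 peptide was read by AlphaScreen. Buffer was PBS pH 7.4 with 0.01% Tween-20. Incubations ran 30 min at room temperature, with 10 ug/mL donor/acceptor beads.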
BAZ2B inh – qHTS Assay for Inhibitors of BAZ2B. Bromodomain adjacent to zinc finger domain protein 2B (Homo sapiens), Q9UIF8. AlphaScreen BAZ2B-H3K14Ac peptide displacement. Potency, µM (top dose mostly 114 µM), for the others: at the highest dose activity change, negative = inhibition, actives largely listed as inhibitors. hit rate 4.4% among 360,000; further: potency means the concentration at half of the fitted maximal effect; on the % scale 0 is the no-effect control and ±100 the full control effect; nearly all actives have a fitted effect of over 60% in size
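In this displacement format the biotinylated H3(5-23) peptide acetylated at Lys14 serves as ligand at 50 nM, with BAZ2B at 50 nM in PBS pH 7.4 containing 0.01% Tween-20. Donor and acceptor beads are 10 ug/mL final.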
PI5P4K alpha inh – qHTS for Inhibitors of phosphatidylinositol 5-phosphate 4-kinase (PI5P4K) | AID 652105, 2013 | max response, % | hit rate 1.2% among 330,000 | PI5P4Kalpha enzyme, ADP-Glo luminescence, 60 min; stronger effect = lower value | Phosphatidylinositol 5-phosphate 4-kinase type-2 alpha (Homo sapiens), P48426; active means max response of -50% or lower; inconclusive means between -30% and -50%; inactive means -30% or higher; further: value at the top dose of about 77 µM; on the % scale 0 is the no-effect control and ±100 the full control effect
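PI5P4Kalpha ADP-Glo assay; 5 microM ATP final; 60 min RT reaction; HEPES pH 7.4/EGTA/CHAPS, 5% DMSO; controls lacking substrate or enzyme; luminescent end-point.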
PLK1 PBD block – qHTS for Inhibitors of PLK1-PDB (polo-like kinase 1 - polo-box domain): Primary Screen; hit rate 2.8% among 360,000; Plk1 PBD binding of FITC phosphopeptide, fluorescence polarization; AID 720504, 2013; Potency, µM, inactives show max response, negative = inhibition, hits mostly inhibitors; Serine/threonine-protein kinase PLK1 (Homo sapiens), P53350; further: potency means the concentration at half of the fitted maximal effect; series mostly up to about 57 µM; on the % scale 0 is the no-effect control and ±100 the full control effect; nearly all actives have a fitted effect of over 65% in size
GCN5L2 inh – qHTS Assay for Inhibitors of GCN5L2. Histone acetyltransferase KAT2A (Homo sapiens), Q92830. GCN5L2 HAT assay, ThioGlo1 CoA-SH fluorescence. Potency, µM (series often up to 58.9 µM), for the others: top-dose activity change, negative = inhibition, hits mostly inhibitors. hit rate 0.21% among 390,000; further: potency means the concentration at half of the fitted maximal effect; on the % scale 0 is the no-effect control and ±100 the full control effect
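GCN5L2 (20 nM) in 50mM HEPES pH 7.5, 0.1mM EDTA, 0.01% Tween-20 preincubated 15 min with compounds at room temperature. Reaction started with H3(1-25) 75uM, acetyl-CoA 70uM, ThioGlo1 50uM; CoA-thiol fluorescence (Ex340/Em540) read at 0 and 20 min.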
Active calls of the source: *; [ ] = dose if it differs, or a comment. Sampled rows, rich in hits. Any-hit rate of the full collection: about 7%. Unless noted, the call rests on the fitted dose curve; in most records, active means well fitted curve in the direction sought with a large enough effect; inconclusive means small, poorly fitted or top-dose-only effect, or another doubt; inactive means no such curve, though single readings can be large; an effect the other way counts as inactive or inconclusive.

For CS(=O)(=O)N1CCN(c2ccc(NC(=O)c3ccc(-c4ccc(Cl)cc4)o3)cc2)CC1 the results were JMJD2A Tudor inh -22%, HP1b chromo inh 12%, BAZ2B inh -5%, PLK1 PBD block -4% and GCN5L2 inh -9%.
CC(C)(C)OC(=O)N[C@@H](CC(=O)OCc1ccccc1)C(=O)O was read as JMJD2A Tudor inh 50µM*, HP1b chromo inh 10%, BAZ2B inh 7%, PI5P4K alpha inh inconclusive, PLK1 PBD block 27µM* and GCN5L2 inh 3%.
`CCC1CCc2c(sc(N)c2C(N)=O)C1` (centres undefined) gave JMJD2A Tudor inh inconclusive, HP1b chromo inh -17%, PI5P4K alpha inh inconclusive and PLK1 PBD block inconclusive.
CCOC(=O)c1c(C)n(-c2ccc(C)cc2)c2c(C(C(C)=O)C(=O)O)c(Br)c(O)c(O)c12 (centres undefined) was read as JMJD2A Tudor inh -36%, HP1b chromo inh inconclusive, BAZ2B inh 11%, PI5P4K alpha inh -8, PLK1 PBD block inconclusive and GCN5L2 inh -6%.
For Cc1cc(Cl)ccc1NC(=O)C1CCN(S(=O)(=O)c2ccc3[nH]c(=O)ccc3c2)CC1 the results were JMJD2A Tudor inh -13%, HP1b chromo inh 27%[57 µM], BAZ2B inh 0% and GCN5L2 inh -7%.
`COc1cccc(=O)c2c(C)n(-c3ccc(C(=O)O)cc3)c(C)c12` gave JMJD2A Tudor inh -29%, HP1b chromo inh -16%, BAZ2B inh inconclusive, PI5P4K alpha inh -3, PLK1 PBD block -29% and GCN5L2 inh -5%.
CC(=O)Oc1ccccc1C(=O)C=Cc1cccc([N+](=O)[O-])c1 was read as JMJD2A Tudor inh inconclusive, HP1b chromo inh -18%, PI5P4K alpha inh 4 and PLK1 PBD block inconclusive.
`COc1ccccc1-c1coc2cc(O)ccc2c1=O` gave GCN5L2 inh 25µM*.
`CCc1ccc(NS(=O)(=O)c2cc(OC)ccc2OC)cc1` gave JMJD2A Tudor inh -14%, HP1b chromo inh 27%, BAZ2B inh 1%, PLK1 PBD block 2% and GCN5L2 inh -8%.
O=S(=O)(Nc1ccc(O)cc1)c1cccc2cccnc12 was read as JMJD2A Tudor inh inconclusive, HP1b chromo inh 7%, BAZ2B inh -15%, PI5P4K alpha inh -2, PLK1 PBD block 27µM* and GCN5L2 inh -5%.
Screening COc1ccc(-c2nc(C)sc2C)cc1 returned JMJD2A Tudor inh 32µM*, HP1b chromo inh inconclusive, BAZ2B inh 3%, PI5P4K alpha inh -27, PLK1 PBD block inconclusive and GCN5L2 inh -2%.
For COc1ccc2c(c1)C=C(C(=O)OCc1cccnc1)CO2 the results were JMJD2A Tudor inh 35µM*, HP1b chromo inh -1%, BAZ2B inh -28%, PI5P4K alpha inh inconclusive, PLK1 PBD block 27µM* and GCN5L2 inh -11%.
For COc1ccc(N2Cc3cccc(C(=O)Nc4cc(C)cc(C)c4)c3C2=O)cc1 the results were JMJD2A Tudor inh inconclusive, HP1b chromo inh -1%, BAZ2B inh inconclusive and GCN5L2 inh -26%.
For O=C(Nc1ccc2ncccc2c1)c1ccccc1 the results were JMJD2A Tudor inh 22µM*, HP1b chromo inh -30%, BAZ2B inh -31%, PI5P4K alpha inh -22, PLK1 PBD block 8.4µM* and GCN5L2 inh -1%.
Screening CC(=O)Nc1ccc(S[C@@H](CCN2CC[C@H](O)CCC2=O)c2ccccc2)cc1 returned JMJD2A Tudor inh -6%, HP1b chromo inh 50%, BAZ2B inh 7%, PI5P4K alpha inh -3, PLK1 PBD block 13µM* and GCN5L2 inh -4%.
`C[C@@H]1O[C@@H](O[C@H]2[C@H](O)[C@@H](O)[C@H](Oc3c(-c4ccc(O)c(O)c4)oc4cc(O)cc(O)c4c3=O)O[C@@H]2CO)[C@H](O)[C@H](O)[C@H]1O` gave JMJD2A Tudor inh -17%, HP1b chromo inh 28%, BAZ2B inh -37%, PI5P4K alpha inh -18, PLK1 PBD block -1% and GCN5L2 inh -8%.

Bioassay records: PubChem, National Center for Advancing Translational Sciences (NCATS)
